Laboratory results from PubChem BioAssay (Tox21).
“And” between values parts separate entries of the source, which are not always exact repeats. Equal values may be shown once. Records with an inconclusive call do not appear. Unmarked numbers belong to inactive results. The source made the active and inactive calls. Calls come from the whole dose curve; as a rule, active = well fitted inhibition curve with a large enough effect in the repeat runs; inconclusive = weak or mixed curves; inactive = no such curve, though single readings can be large or run the other way.

target: Cytochrome P450 3A4 (Homo sapiens) (UniProt P08684); experiment: Cytochrome P450 Family 3 Subfamily A Member 4 (CYP3A4) small molecule antagonists: luciferase reporter qHTS assay (AID 1671201); conditions: P450-Glo CYP3A4 enzyme, luciferin luminescence, 1 h; series mostly up to 115 µM; activity change, negative = inhibition: at the top concentration; note: nearly all actives have a fitted effect of over 50% in size
Description: National Center for Advancing Translational Sciences [NCATS]
U.S. Environmental Protection Agency [EPA]
National Institutes of Environmental Health Sciences [NIEHS]
National Toxicology Program [NTP]
U.S. Food and Drug Administration [FDA]
Cytochrome P450 (CYP) enzymes are membrane-bound hemeproteins that play a key role in metabolism of drugs and xenobiotics. Evaluation of the effect of chemicals on CYP isozymes is useful to minimize the adverse drug reactions and toxicities in drug development process. Tox21 chemicals were tested for their effect on CYP enzyme activities by using P450-Glo (TM) screening systems (Promega Corporation, Madison, WI). These systems provide a luminescent method containing proluciferin substrates and are converted to luciferin products by CYP isozymes. The luciferin products formed are detected with a luciferin detection reagent, and the amount of light produced is proportional to CYP activity. P450-Glo (TM) CYP3A4 screening system (Catalog. No. V9910) was used to detect the compounds that interfere in CYP3A4 activity. The positive control compound used for CYP3A4 assay is ketoconazole (Sigma-Aldrich, St. Louis, MO).
Tox21 Assay Protocol Summary:
Two ul of enzyme-substrate mix was dispensed into medium binding white/solid 1536-well plates (Greiner Bio-One North America Inc., Monroe, NC) using a BioRaptr Flying Reagent Dispenser (FRD, Beckman Coulter, Brea, CA). Compounds dissolved in DMSO and positive control (ketoconazole) were transferred to the assay plates at 23 nl using a Pintool station (Wako, San Diego, CA). The assay plates were incubated at room temperature for 10 min. Then 2 ul of NADPH regeneration solution was added to each well of the assay plates using an FRD and incubated at room temperature for 1 h. The reaction was stopped by adding 4 ul of detection reagent using an FRD and after 20 min incubation at room temperature the luminescence signal was measured using a ViewLux plate reader (Perkin Elmer, Shelton, CT). Data were expressed as relative luminescence units.
% is set by controls: 0 for no effect and ±100 for the full control effect; potency is the fitted concentration of half-maximal effect.

Sequence of Cytochrome P450 3A4 (Homo sapiens) (P08684 whole entry, looked up): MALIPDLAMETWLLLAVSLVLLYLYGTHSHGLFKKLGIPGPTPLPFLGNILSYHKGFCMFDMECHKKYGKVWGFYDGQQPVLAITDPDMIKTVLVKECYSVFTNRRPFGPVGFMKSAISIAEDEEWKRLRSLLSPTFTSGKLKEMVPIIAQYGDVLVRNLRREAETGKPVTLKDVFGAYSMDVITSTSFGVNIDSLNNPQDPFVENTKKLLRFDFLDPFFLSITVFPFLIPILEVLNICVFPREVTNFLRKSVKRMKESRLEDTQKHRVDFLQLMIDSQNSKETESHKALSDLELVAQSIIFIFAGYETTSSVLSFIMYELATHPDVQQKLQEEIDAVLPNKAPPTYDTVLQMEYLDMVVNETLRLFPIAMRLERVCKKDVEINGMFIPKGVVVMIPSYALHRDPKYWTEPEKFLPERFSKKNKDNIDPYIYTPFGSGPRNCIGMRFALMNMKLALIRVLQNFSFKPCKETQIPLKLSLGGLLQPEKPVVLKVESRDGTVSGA

SMILES | activity change, negative = inhibition | Potency
O=C[C@H](O)[C@@H](O)[C@H](O)[C@H](O)CO | 2.52% | 
COC(=O)[C@@H](N)Cc1ccc(O)c(O)c1 | -19.1% [at 52.9 µM] | 
NC(=O)c1ccc([N+](=O)[O-])cc1 | 1.13% | 
O=C1NC(=O)[C@@]2(CCOc3ccc(F)cc32)N1 | 6.75% [at 52.9 µM] | 
CC(C)NCC(O)c1ccc(NS(C)(=O)=O)cc1 (stereo not given) | 7.03% | 
C1CN(CCOCCN2CCOCC2)CCO1 | 0.619% | 
CCC=O | 7.62% | 
CCO[Si](CCC1CCC2OC2C1)(OCC)OCC (stereo not given) | 6.85% | 
CCOC(=O)c1ccc(C)cc1 | 4.65% | 
ClC(Cl)(Br)Br | 8.2% | 
CC/C=C\CCOC(C)=O | 7.41% | 
CCCCC/C=C\CCC=O | -13.7% | 
CCC(C)S (stereo not given) | 2.72% [at 4.07 µM] | 
CCS(=O)(=O)c1ccc(OC)c(C(=O)OC)c1 | 7.77% [at 52.9 µM] | 
CCc1nccnc1CC | 8.66% [at 23.6 µM] | 
O=C1CC2CC1C1CCCC21 (stereo not given) | 7.87% | 
NS(=O)(=O)c1cc(C(=O)O)cc(N2CCCC2)c1Oc1ccccc1 | -2.24% [at 52.9 µM] | 
CCN1CCC[C@H]1CNC(=O)c1c(O)c(Cl)cc(Cl)c1OC | -18.2% [at 52.9 µM] | 
Cc1nc2c([nH]1)c(=O)n(C)c(=O)n2Cc1ccco1 | -5.47% [at 52.9 µM] | 
CC(=O)N(CC(O)CO)c1c(I)c(C(=O)NCCO)c(I)c(C(=O)NCC(O)CO)c1I (stereo not given) | 6.98% [at 52.9 µM] | 

SMILES | activity change, negative = inhibition | Potency
O=C1CCCCCCCCCCCN1 |  | 3.55 µM (active) and 7.96 µM (active)
CCOc1ccc(C(=O)OCCN(CC)CC)cc1 | 6.16% [at 52.9 µM] | 
O=c1cc(-c2ccccc2)oc2ccccc12 |  | inactive
CO[Si](CCCOCC1CO1)(OC)OC (stereo not given) |  | inactive
CCCCCCCCCCCC | 8.14% | 
OCCCC1CCCCC1 | 0.294% | 
C[C@H](NC(CCc1ccccc1)C(=O)O)C(=O)N1CCC[C@H]1C(=O)O (stereo not given in full) | 2.8% [at 52.9 µM] | 
Cc1ccc(Cl)cc1Cl | -0.24% | 
CCCCOCCOCCOCCCC | -0.163% | 
CC(C(=O)O)c1ccc(CC2CCCC2=O)cc1 (stereo not given) | 3.65% [at 52.9 µM] | 
O=C(c1ccccc1)C1CCCCC1 | 82.5% | 
CCN1CCC[C@H]1CNC(=O)c1cc(S(N)(=O)=O)ccc1OC | 15.7% [at 52.9 µM] | 
Cn1cc(S(C)=O)c(=O)c2ccc(F)cc21 (stereo not given) | 5.46% [at 52.9 µM] | 
CS(=O)(=O)O | 8.89% | 
C=C(C)C(=O)OCCCCCCCC(C)C | -4.31% | 
CC(=O)c1ccccc1O | 0.272% | 
NC(=O)COCCN1CCN(C(c2ccccc2)c2ccc(Cl)cc2)CC1 (stereo not given) | -1.12% [at 52.9 µM] | 
N=C(N)c1ccc2cc(OC(=O)c3ccc(N=C(N)N)cc3)ccc2c1 | 55.2% [at 52.9 µM] | 
CCOC(=O)C(=O)OCC | 2.95% | 
N=C(N)c1ccccc1 | 1.47% | 
